Hits are enriched below; roughly 4.4% of the tested compounds scored in any of these assays.
HPGD block – qHTS Assay for Inhibitors of HPGD (15-Hydroxyprostaglandin Dehydrogenase) | 15-hydroxyprostaglandin dehydrogenase [NAD(+)] (Homo sapiens), P15428 | purified HPGD, NADH fluorescence kinetic, PGE2 substrate | Potency, µM, for the others: at the highest dose activity change, negative = inhibition, usual class: inhibitors | 150,000 tested, 4.3% active | AID 894, 2007; active = well fitted inhibition curve with a large enough effect, not every such curve was filed as active; inconclusive = small, poorly fitted or top-dose-only effect, or another doubt; inactive = no such curve, though single readings can be large or run the other way
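20 nM HPGD preincubated 15 min at room temperature with compound in 50 mM Tris-HCl pH 8, 0.01% Tween 20. Started with 1 mM NAD+ and 30 uM prostaglandin E2; NADH fluorescence (360/450 nm) read 5 times over 30-s intervals, last minus first.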
ALOX12 inhib – qHTS Assay for Inhibitors of 12-hLO (12-human lipoxygenase); Polyunsaturated fatty acid lipoxygenase ALOX12 (Homo sapiens), P18054; purified 12-hLO, xylenol orange hydroperoxide absorbance; Potency, µM (highest dose often 57.1 µM), for the others: at the top dose activity change, negative = inhibition, hits mostly inhibitors; 150,000 tested, 0.12% active; also: nearly all actives have a fitted effect of over 55% in size
Target sequence (P18054 whole entry, looked up): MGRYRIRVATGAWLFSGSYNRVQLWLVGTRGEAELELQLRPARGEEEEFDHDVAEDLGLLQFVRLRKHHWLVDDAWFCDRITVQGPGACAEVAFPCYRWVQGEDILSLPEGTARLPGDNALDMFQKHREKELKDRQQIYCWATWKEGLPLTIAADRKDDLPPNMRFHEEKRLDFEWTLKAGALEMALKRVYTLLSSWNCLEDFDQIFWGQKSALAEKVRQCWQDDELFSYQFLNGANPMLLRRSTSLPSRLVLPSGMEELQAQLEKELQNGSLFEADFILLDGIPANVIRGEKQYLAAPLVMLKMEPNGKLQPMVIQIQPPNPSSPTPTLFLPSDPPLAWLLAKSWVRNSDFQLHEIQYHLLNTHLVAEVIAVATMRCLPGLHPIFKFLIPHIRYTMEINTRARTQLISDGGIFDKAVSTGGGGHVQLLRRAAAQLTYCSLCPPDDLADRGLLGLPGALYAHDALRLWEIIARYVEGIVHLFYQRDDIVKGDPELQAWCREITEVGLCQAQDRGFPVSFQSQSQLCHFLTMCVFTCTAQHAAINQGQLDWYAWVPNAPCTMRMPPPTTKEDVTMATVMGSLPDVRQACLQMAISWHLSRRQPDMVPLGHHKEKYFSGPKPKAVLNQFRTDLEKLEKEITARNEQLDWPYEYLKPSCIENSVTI
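Hydroperoxide formation by human 12-lipoxygenase from 40 uM arachidonic acid was followed colorimetrically via ferric-xylenol orange complex, using the 573/405 nm absorbance ratio. Enzyme concentration was 150 nM, with 30 min reaction at room temperature.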
p53ts 32C tox – qHTS Screen for Compounds that Selectively Target Cancer Cells with p53 Mutations: Cytotoxicity of p53ts Cells at the Permissive Temperature; H1299-p53A138V at 32C, ATP luminescence viability, 24 h; Potency, µM (highest dose often 46.1 µM), inactives show top-dose activity change, negative = cytotoxicity, most hits filed as cytotoxic; 130,000 tested, 0.93% active;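 also: 0% = DMSO and -100% = full killing by reference compound; nearly all actives have a fitted effect of over 55% in size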
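Viability by ATPlite luminescence after 24 h compound treatment (up to 46 uM) at the permissive 32C. Cells are H1299 carrying p53 A138V. Scale runs from DMSO basal to 100 uM tamoxifen as full kill; AC50 from Hill fits.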
p53ts 39C tox – qHTS Screen for Compounds that Selectively Target Cancer Cells with p53 Mutations: Cytotoxicity of p53ts Cells at the Nonpermissive Temperature; 130,000 tested, 1.5% active; H1299-p53A138V viability at 39C, ATP luminescence, 24 h; Potency, µM (series often up to 46.1 µM), for inactives: at the top dose activity change, negative = cell killing, most hits filed as cytotoxic; AID 902, 2007; also: nearly all actives have a fitted effect of over 55% in size
* = called active by the depositor; [ ] = another dose, or the depositor's remark. Unless noted, calls follow the shape of the dose curve; as a rule, active = well fitted curve in the direction sought with a large enough effect; inconclusive = small, poorly fitted or top-dose-only effect, or another doubt; inactive = no such curve, though single readings can be large; an effect the other way counts as inactive or inconclusive. Unless noted, % is scaled to controls: 0 for no effect and ±100 for the full control effect; potency is read from the fitted curve at half-maximal effect.

Screening COc1ccc(/C=N/NC2=NCCCCC2)cc1 returned HPGD block 12.6µM* and ALOX12 inhib 14.4%.
`CCCn1c(C)nc2c(NCCCN3CCCCC3C)nc(C)nc21` (stereo unspecified) gave HPGD block -6.0%, ALOX12 inhib 1.6%, p53ts 32C tox 1.1% and p53ts 39C tox -4.3%.
COc1ccc2nc(NC(=O)c3nc(S(=O)(=O)Cc4ccccc4)ncc3Cl)sc2c1 was read as p53ts 32C tox 12.6µM* and p53ts 39C tox 5.01µM*.
Screening CCCCN(CCCC)S(=O)(=O)c1ccc(C(=O)Nc2nnc(COC)o2)cc1 returned HPGD block -2.6%, ALOX12 inhib -15.3%, p53ts 32C tox -13.4% and p53ts 39C tox 10µM*.
CC(=O)[C@H]1CC[C@@H]2[C@]1(C)CC=C1[C@]23C=C[C@]2(C[C@H](O)CC[C@@]12C)[C@H](C(=O)O)[C@@H]3C(=O)O was read as ALOX12 inhib 4.6%[11.4 µM], p53ts 32C tox 3.5%[9.22 µM] and p53ts 39C tox 4.0%[9.22 µM].
CCCc1cc(N2CCCC(C(=O)NCc3ccc4c(c3)OCO4)C2)n2ncnc2n1 (stereo unspecified) was read as HPGD block -12.9%, ALOX12 inhib -7.1%, p53ts 32C tox -7.3% and p53ts 39C tox -1.7%.
`Cc1ccc(-c2csc3ncnc(SCC(=O)Nc4nnc(C)s4)c23)cc1` gave HPGD block -6.7% and ALOX12 inhib -2.7%.
For Cc1cc(C)cc(C(=O)N2CCCCCC2)c1 the results were HPGD block 15.8µM* and ALOX12 inhib 4.5%.
Screening CCc1nnc(NS(=O)(=O)c2ccc(N=Cc3c(C)[nH]n(-c4cccc(Cl)c4)c3=O)cc2)s1 returned HPGD block 12.6µM* and ALOX12 inhib 22.1%.
`N#Cc1c(N)sc(=S)c2c1CCCCC2` gave HPGD block 15.8µM* and ALOX12 inhib -7.0%.
Screening Cc1ccc(-n2ncc3c(NC4CCCCC4)ncnc32)cc1 returned p53ts 32C tox inconclusive and p53ts 39C tox 7.94µM*.
For COc1cc(C(=O)OC2CC[C@]3(C)C4CCC5[C@]6(O)CC(O)[C@]7(O)C(CN8CC(C)CCC8[C@]7(C)O)[C@]6(O)C[C@@]53O[C@]24O)cc(OC)c1OC (stereo partly specified) the results were HPGD block -4.2%, ALOX12 inhib -3.9%, p53ts 32C tox -0.3% and p53ts 39C tox 4.5%.
COc1ccc2c(c1OC)C(=O)OC2CC(=O)c1ccc(O)cc1 (stereo unspecified) was read as HPGD block 25.1µM*, ALOX12 inhib -10.3%, p53ts 32C tox -3.5% and p53ts 39C tox -0.2%.
`COc1cc2c(cc1OC)C(COc1ccc3c(C)cc(=O)oc3c1)N(C(=O)c1cc(Cl)ccc1OC)CC2` (stereo unspecified) gave p53ts 32C tox -4.1% and p53ts 39C tox -16.1%.
For Cc1ccc(C(=O)NC(=S)Nc2ccccc2C(F)(F)F)cc1C the results were HPGD block -21.4% and ALOX12 inhib 22.4µM*.
Screening O=C(C1CCCN(S(=O)(=O)c2cccc3nonc23)C1)N1CCN(c2ccccc2Cl)CC1 (stereo unspecified) returned HPGD block 14.1µM*, ALOX12 inhib 4.0%, p53ts 32C tox 0.9% and p53ts 39C tox -17.0%.
`O=C(c1nc(-c2ccccc2)n(-c2ccccc2)n1)N1CCCCCC1` gave HPGD block -14.5%, ALOX12 inhib -3.7%, p53ts 32C tox 7.9% and p53ts 39C tox 1.4%.
Screening Cc1cc(C)cc(Oc2ccccc2/C=N\O)c1 returned HPGD block 22.4µM* and ALOX12 inhib -1.6%.
`CC(=O)C1=C(C)NC(SCC(=O)c2ccc(Cl)cc2)=C(C#N)C1c1ccco1` (stereo unspecified) gave HPGD block 31.6µM*, ALOX12 inhib inconclusive, p53ts 32C tox 22.4% and p53ts 39C tox 17.9%.
CC(=NCc1ccco1)c1c(C)[nH]n(-c2nc3ccccc3s2)c1=O was read as ALOX12 inhib -8.7%, p53ts 32C tox inconclusive and p53ts 39C tox 7.94µM*.
For O=C(c1cccc(F)c1F)N1CCCC1 the results were HPGD block 28.2µM*, ALOX12 inhib 4.2%, p53ts 32C tox 3.8% and p53ts 39C tox 24.1%.
For COC(=O)[C@@]1(Cc2ccccc2)[C@H]2c3cc(C(=O)N(C)C)n(Cc4ccc(OC)c(OC)c4)c3C[C@H]2CN1C(=O)c1ccccc1 the results were HPGD block -6.4%, ALOX12 inhib -1.3%, p53ts 32C tox 11.9% and p53ts 39C tox -2.3%.
`CCCCNC(=O)CCn1c(=O)c2cccn2c2cccnc21` gave p53ts 32C tox 11.5% and p53ts 39C tox 23.5%.
COc1ccc(C(=O)N2CCC[C@@]3(CCN(Cc4ccc(C#N)cc4)C3)C2)cc1 was read as HPGD block 15.8µM*, ALOX12 inhib -1.4%, p53ts 32C tox 8.6% and p53ts 39C tox -0.7%.
Cc1cc(C)n(-c2nc3c(c(=O)[nH]c(=O)n3C)n2CC(O)COc2ccc(Cl)cc2Cl)n1 (stereo unspecified) was read as HPGD block 3.55µM*, ALOX12 inhib 6.2%, p53ts 32C tox 11.5% and p53ts 39C tox 17.8%.
COc1cc(OC)cc(C(=O)N2CCC(N3CCCCCC3)CC2)c1 was read as HPGD block -0.2%, ALOX12 inhib -3.4%, p53ts 32C tox -1.2% and p53ts 39C tox -11.0%.
Screening CC1CCn2c(nc3cc(C(=O)NCCc4ccc(Cl)cc4)ccc32)C1 (stereo unspecified) returned p53ts 32C tox 0.6% and p53ts 39C tox 0.1%.
CN=C1N[C@H](c2ccccc2)N(c2ccccc2)S1 was read as HPGD block 12.6µM*, ALOX12 inhib inconclusive, p53ts 32C tox -9.1% and p53ts 39C tox -1.0%.
Screening Cc1nn(-c2ccccc2)c(N)c1Sc1cccc([N+](=O)[O-])c1 returned HPGD block 25.1µM* and ALOX12 inhib -1.2%.
Screening COc1ccc(N2CCN(c3ccc(-c4nc(-c5ccccc5C)no4)cc3[N+](=O)[O-])CC2)cc1 returned p53ts 32C tox -9.9% and p53ts 39C tox 1.1%.
Cc1ccc2c(c1)C(=O)C(=O)N2Cc1ccc(OCCC(C)C)cc1 was read as p53ts 32C tox 1.6% and p53ts 39C tox inconclusive.
Screening Cn1nc(-c2ccc(C(=O)Nc3cccnc3)cc2)c2ccccc2c1=O returned HPGD block inconclusive, ALOX12 inhib -3.1%, p53ts 32C tox 1.4% and p53ts 39C tox 2.8%.
For C[C@H]1C[C@H]2[C@H]3CCC4=CC(=O)C=C[C@@]4(C)[C@]3(F)[C@H](O)C[C@]2(C)[C@@]1(O)C(=O)COP(=O)(O)O the results were HPGD block -0.9%, ALOX12 inhib 0.3%[11.4 µM], p53ts 32C tox 1.0%[9.22 µM] and p53ts 39C tox 3.5%[9.22 µM].
For CCOC(=O)C(=CNc1cccc(N)n1)C(=O)OCC the results were HPGD block -8.3% and ALOX12 inhib -6.4%.
`Cc1ccc(-c2csc3ncn(-n4c(C)ccc4C)c(=O)c23)o1` gave HPGD block 28.2µM*, ALOX12 inhib -29.3%, p53ts 32C tox -2.2% and p53ts 39C tox -5.3%.
For O=C1c2ccccc2C(=O)N1Cc1ccc2c(c1)OCO2 the results were HPGD block -16.6%, ALOX12 inhib -19.1%, p53ts 32C tox 5.1% and p53ts 39C tox 11.8%.

High-throughput results from PubChem BioAssay.
